# From PubChem BioAssay (NCATS)
# Where “and” joins values, the source holds several entries; their conditions need not be identical. Equal values may be shown once. Inconclusive results are not listed. A call without a number means that no potency is given here. Values without a mark were called inactive. Calls of active or inactive are those of the source. Calls follow the shape of the dose curve; as a rule, active = well fitted curve in the direction sought with a large enough effect; inconclusive = small, poorly fitted or top-dose-only effect, or another doubt; inactive = no such curve, though single readings can be large; an effect the other way counts as inactive or inconclusive. Where a SMILES comes first, the peptide text is derived from it. Bridges are numbered along the chain shown (N, C = ends). [ ]: non-standard residue; d: D form. hArg = N=C(N)NCCCC[C@H](N)C(=O)O; Mpa = O=C(O)CCS
# Assays:
# [1] = target: Cytochrome P450 3A7 (Homo sapiens) (UniProt P24462); assay: Cytochrome P450 family 3 subfamily A member 7 (CYP3A7) small molecule antagonists: luciferase biochemical qHTS assay (AID 1963596); also: nearly all actives have a fitted effect of over 40% in size
# Procedure, shortened: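 Compounds were screened in qHTS format for interference with CYP3A7 turnover of a proluciferin substrate. Reactions ran 1 h at room temperature after NADPH regeneration solution was added, then luciferin product was detected by luminescence.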
# [2] = Quantitative highthroughput screen to assess conditional lethalithy of NOMO1 cells grown in RPMI1640 with untreated serum (RPMI+s) (AID 1963876); also: nearly all actives have a fitted effect of over 35% in size; also: potency is read from the fitted curve at half-maximal effect
# Procedure, shortened: (§1)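 Each medium arm—HPLM with 10% dialyzed FBS, or RPMI1640 with 5 mM glucose and 10% untreated or dialyzed FBS—was screened against an 11-point, 3-fold compound titration for 48 h at 37 °C, with CellTiter-Glo luminescence as endpoint.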
# [3] = Quantitative highthroughput screen to assess conditional lethalithy of NOMO1 cells grown in Human Plasma-Like Medium with dialyzed fetal bovine serum (HPLM+ds) (AID 1963878); also: nearly all actives have a fitted effect of over 35% in size; also: potency is read from the fitted curve at half-maximal effect
# Procedure, shortened: as §1
# [4] = Quantitative highthroughput screen to assess conditional lethalithy of P12 Ichikawa cells grown in Human Plasma-Like Medium with dialyzed fetal bovine serum (HPLM+ds) (AID 1963879); conditions: Potency: viability; also: nearly all actives have a fitted effect of over 35% in size; also: potency is read from the fitted curve at half-maximal effect; as to viability: series mostly up to about 46 µM
# Procedure, shortened: as §1
# [5] = Quantitative highthroughput screen to assess conditional lethalithy of P12 Ichikawa cells grown in RPMI1640 with dialyzed fetal bovine serum (RPMI+ds) (AID 1963880); conditions: Potency: P12-Ichikawa viability; also: nearly all actives have a fitted effect of over 35% in size; also: potency is read from the fitted curve at half-maximal effect
# Procedure, shortened: as §1
# [6] = Quantitative highthroughput screen to assess conditional lethalithy of P12 Ichikawa cells grown in RPMI1640 with untreated serum (RPMI+s) (AID 1963881); conditions: Potency: viability; also: nearly all actives have a fitted effect of over 35% in size; also: potency is read from the fitted curve at half-maximal effect; as to viability: series mostly up to about 46 µM
# Procedure, shortened: as §1
# [7] = Quantitative highthroughput screen to assess conditional lethalithy of SEM cells grown in Human Plasma-Like Medium with dialyzed fetal bovine serum (HPLM+ds) (AID 1963882); also: nearly all actives have a fitted effect of over 35% in size; also: potency is read from the fitted curve at half-maximal effect; as to viability: series mostly up to about 46 µM
# Procedure, shortened: as §1
# [8] = Quantitative highthroughput screen to assess conditional lethalithy of SEM cells grown in RPMI1640 with unreated serum (RPMI+s) (AID 1963883); also: nearly all actives have a fitted effect of over 35% in size; also: potency is read from the fitted curve at half-maximal effect
# Procedure, shortened: as §1
# [9] = Quantitative highthroughput screen to assess conditional lethalithy of SEM cells grown in RPMI1640 with dialyzed fetal bovine serum (RPMI+ds) (AID 1963884); also: nearly all actives have a fitted effect of over 35% in size; also: potency is read from the fitted curve at half-maximal effect; as to viability: series mostly up to about 46 µM
# Procedure, shortened: as §1
# [10] = Cellular viability qHTS for adrenocortical cancer (ACC) cell line SW-13 (AID 1963989); conditions: SW-13 ACC cells viability, CellTiter-Glo, 48 h; activity (max response): active compounds read low; also: nearly all actives have a fitted effect of over 65% in size; also: potency is read from the fitted curve at half-maximal effect;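 as to activity (max response): cells grown in serum-free medium with ITS supplement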
# Procedure, shortened: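 48 h treatment, SW-13 in ITS/DMEM serum-free; doses up to 46 uM; readout CellTiter-Glo luminescence; curve fit four-parameter logistic.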
# [11] = Cellular viability qHTS for adrenocortical cancer (ACC) cell line NCI-H295R (AID 1963990); also: nearly all actives have a fitted effect of over 60% in size; also: potency is read from the fitted curve at half-maximal effect
# Procedure, shortened: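 Compound titrations (up to 46 uM final) are applied to NCI-H295R cultures for 48 h at 37C. Viable cell number is estimated by CellTiter-Glo signal, normalised to DMSO and doxorubicin controls.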
# [12] = Quantitative highthroughput screen to assess conditional lethalithy of NOMO1 cells grown in RPMI1640 with dialyzed fetal bovine serum (RPMI+ds) (AID 1963877); also: nearly all actives have a fitted effect of over 30% in size; also: potency is read from the fitted curve at half-maximal effect; as to viability: series mostly up to about 46 µM
# Procedure, shortened: as §1
# Cytochrome P450 3A7 (Homo sapiens), sequence (P24462 whole entry, looked up): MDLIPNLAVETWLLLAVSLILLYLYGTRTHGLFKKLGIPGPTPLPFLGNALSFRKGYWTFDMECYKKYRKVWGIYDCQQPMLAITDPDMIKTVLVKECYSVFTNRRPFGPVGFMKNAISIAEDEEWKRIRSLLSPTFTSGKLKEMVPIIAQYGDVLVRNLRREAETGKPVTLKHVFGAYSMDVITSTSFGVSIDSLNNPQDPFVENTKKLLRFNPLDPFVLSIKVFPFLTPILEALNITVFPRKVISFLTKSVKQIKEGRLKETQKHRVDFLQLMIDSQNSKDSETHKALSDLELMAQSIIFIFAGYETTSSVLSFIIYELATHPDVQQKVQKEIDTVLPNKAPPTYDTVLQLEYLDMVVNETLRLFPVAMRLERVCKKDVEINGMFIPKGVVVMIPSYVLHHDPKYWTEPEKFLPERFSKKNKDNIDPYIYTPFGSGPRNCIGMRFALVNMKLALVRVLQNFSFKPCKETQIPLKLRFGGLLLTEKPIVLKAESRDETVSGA
compound,measurement,setting,value
COc1ccc(CCN2CCN(CCCc3ccccc3)CC2)cc1OC,Potency,[1],inactive
same,Potency,[2],inactive
same,Potency,[3],inactive
same,Potency,[4],inactive
same,Potency,[5],inactive
same,Potency,[6],inactive
same,Potency,[7],inactive
same,Potency,[8],inactive
same,Potency,[9],inactive
same,activity (max response),[10],-13%
same,Potency,[11],inactive
O=c1[nH]cc(F)c(=O)[nH]1,Potency,[1],inactive
same,Potency,[3],10500 nM (active)
same,Potency,[4],8330 nM (active)
same,Potency,[5],10500 nM (active)
same,Potency,[8],9350 nM (active)
same,Potency,[9],10500 nM (active)
same,activity (max response),[10],-6.36%
same,Potency,[11],inactive
CO[C@@H]1[C@@H](O[C@@H]2O[C@H](C)[C@@H](O[C@H]3C[C@@](C)(O)[C@@H](O)[C@H](C)O3)[C@H](N(C)C)[C@H]2O)[C@@H](CC=O)C[C@@H](C)[C@@H](O[C@@H]2CC[C@H](N(C)C)[C@@H](C)O2)/C=C/C=C/C[C@@H](C)OC(=O)C[C@H]1OC(C)=O,Potency,[1],inactive
same,activity (max response),[10],-1.59%
same,Potency,[11],inactive
CN1CCN(c2c(F)cc3c(=O)c(C(=O)O)cn4c3c2SCC4)CC1,Potency,[1],inactive
same,activity (max response),[10],-3.92%
COc1ccc(-c2cc(C(F)F)nn2-c2ccc(S(N)(=O)=O)cc2)cc1F,Potency,[1],inactive
same,activity (max response),[10],-7.1%
NC(=O)CC[C@@H]1NC(=O)[C@H](Cc2ccccc2)NC(=O)[C@H](Cc2ccc(O)cc2)NC(=O)CCSSC[C@@H](C(=O)N2CCC[C@H]2C(=O)N[C@@H](CCCN=C(N)N)C(=O)NCC(N)=O)NC(=O)[C@H](CC(N)=O)NC1=O,Potency,[1],inactive
same,activity (max response),[10],-1.25%
COc1ccc(Nc2cc(-c3cnc(N)nc3)nc(N3CCOCC3)n2)cn1,Potency,[1],inactive
same,Potency,[5],2640 nM (active)
same,Potency,[6],2350 nM (active)
same,Potency,[11],2240 nM (active)
NC(=O)[C@@H]1CSSCCC(=O)N[C@@H](CCCCN=C(N)N)C(=O)NCC(=O)N[C@@H](CC(=O)O)C(=O)N[C@@H](Cc2c[nH]c3ccccc23)C(=O)N2CCC[C@H]2C(=O)N1 ([Mpa][hArg]GDWPC-NH2; disulfide 1-7),Potency,[1],inactive
same,activity (max response),[10],17.5%
CCCCc1nc2cc(C=CC(=O)NO)ccc2n1CCN(CC)CC,Potency,[1],inactive
same,Potency,[2],4180 nM (active)
same,Potency,[4],2640 nM (active)
same,Potency,[5],2960 nM (active)
same,Potency,[6],2960 nM (active)
same,Potency,[7],1870 nM (active)
same,Potency,[8],2090 nM (active)
same,Potency,[9],2090 nM (active)
CCOC(=O)N1CCN([N+]([O-])=NOc2ccc([N+](=O)[O-])cc2C#N)CC1,Potency,[1],inactive
same,Potency,[2],3320 nM (active)
same,Potency,[12],2960 nM (active)
same,Potency,[4],1050 nM (active)
same,Potency,[5],1050 nM (active)
same,Potency,[6],1050 nM (active)
same,Potency,[7],1180 nM (active)
same,Potency,[8],1050 nM (active)
same,Potency,[9],1050 nM (active)
COc1cc(Nc2ncc3c(n2)-c2ccc(Cl)cc2C(c2c(F)cccc2OC)=NC3)ccc1C(=O)O,Potency,[1],inactive
same,Potency,[2],83.3 nM (active)
same,Potency,[12],66.2 nM (active)
same,Potency,[4],74.3 nM (active)
same,Potency,[6],59 nM (active)
same,Potency,[10],31600 nM (active)
same,Potency,[11],2240 nM (active)
N[C@H]1CN(c2c(F)cc3c(=O)c(C(=O)O)cn(C4C[C@@H]4F)c3c2Cl)CC12CC2 (stereo not given in full),Potency,[1],inactive
same,Potency,[12],inactive
same,Potency,[4],inactive
same,Potency,[5],inactive
same,activity (max response),[10],4.52%
same,Potency,[11],inactive
N#C[C@H]1C[C@H]2C[C@@H]2N1C(=O)[C@@H](N)C12CC3CC(CC(O)(C3)C1)C2,Potency,[1],inactive
same,Potency,[3],10500 nM (active)
same,Potency,[4],inactive
same,Potency,[6],inactive
same,Potency,[9],inactive
same,activity (max response),[10],11.7%
same,Potency,[11],inactive
N[C@@H](CSCCCO)C(=O)O,Potency,[1],inactive
same,activity (max response),[10],14.2%
CCO/C([O-])=N/c1c[n+](N2CCOCC2)no1,Potency,[1],inactive
same,activity (max response),[10],-2.98%
same,Potency,[11],inactive
CCOC(CN1CCN(CC(C)C(=O)c2ccccc2)CC1)c1ccccc1 (stereo not given),Potency,[1],inactive
same,activity (max response),[10],-8.86%
CC(=O)NC[C@H]1CN(c2ccc(N3CCOCC3)c(F)c2)C(=O)O1,Potency,[1],inactive
same,Potency,[2],inactive
same,Potency,[12],inactive
same,Potency,[3],inactive
same,Potency,[4],inactive
same,Potency,[5],inactive
same,Potency,[6],inactive
same,Potency,[8],inactive
same,Potency,[9],inactive
same,activity (max response),[10],5.63%
COc1ccc(C=CC(=O)Nc2ccccc2C(=O)O)cc1OC,Potency,[1],inactive
same,Potency,[2],inactive
same,Potency,[12],inactive
same,Potency,[5],inactive
same,Potency,[6],inactive
same,Potency,[7],inactive
same,Potency,[8],inactive
CC1(C)O[C@@H]2C[C@H]3[C@@H]4C[C@H](F)C5=CC(=O)CC[C@]5(C)[C@H]4[C@@H](O)C[C@]3(C)[C@]2(C(=O)CO)O1,Potency,[1],inactive
same,activity (max response),[10],3.69%
C[C@@H]1CCO[C@H]2Cn3cc(C(=O)NCc4ccc(F)cc4F)c(=O)c(O)c3C(=O)N12,Potency,[1],inactive
same,Potency,[2],inactive
same,Potency,[12],inactive
same,Potency,[3],inactive
same,Potency,[4],inactive
same,Potency,[6],inactive
same,Potency,[7],inactive
same,Potency,[8],inactive
same,Potency,[9],inactive
CC(S)C(=O)NCC(=O)O (stereo not given),Potency,[1],inactive
same,Potency,[2],inactive
same,Potency,[12],inactive
same,Potency,[4],inactive
same,Potency,[6],inactive
same,activity (max response),[10],6.56% and -5.95%
same,Potency,[11],inactive
CCOc1cc(C(=O)Nc2ccc(Cl)c(-c3nc4ccccc4[nH]3)c2)cc(OCC)c1OCC,Potency,[1],inactive
same,Potency,[4],inactive
same,Potency,[11],inactive
Nc1ccn(C2CO[C@H](CO)O2)c(=O)n1 (stereo not given in full),Potency,[1],inactive
same,Potency,[2],inactive
same,Potency,[12],inactive
same,Potency,[3],inactive
same,Potency,[4],inactive
same,Potency,[5],inactive
same,Potency,[7],inactive
same,Potency,[8],inactive
same,Potency,[9],inactive
